In all, about 5,500 compounds went through this assay and about 2,000 (36%) were called active. Another 18% or so got no clear call; they are omitted. No stated cut-off is given here; in the data, active means normalized growth mostly below about 0.91 (no sharp cut-off); inconclusive means no clear call, values can overlap the other calls; inactive means mostly above about 0.92. Some of the results follow.
Test: chemical genetic growth profiling, strain panel (AID 1159580);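 further: tested at 20 µM; growth read once vehicle control cultures reached saturation at 30 °C; 1 = growth at the plate median or of vehicle wells; lower values mean less growth of the strain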
Settings: growth OD

Measured: normalized growth

O=C(O)CCC1NCC2CC1CN1CCCCC21 (configuration not stated)
inactive: S. cerevisiae deletion strains, locus YJR075W, strain HOC1, active compounds read low 1.01 | S. cerevisiae deletion strains, locus YKL009W, strain mrt4, active compounds read low 1.02 | S. cerevisiae deletion strains, locus YKL068W, active compounds read low 1 | S. cerevisiae deletion strains, locus YKL085W, strain MDH1 (second series), active compounds read low 1.02 | S. cerevisiae deletion strains, locus YKL085W, strain MDH1, active compounds read low 1.02 | S. cerevisiae deletion strains, locus YKL160W, strain elf1, active compounds read low 0.974 | S. cerevisiae deletion strains, locus YKL190W, strain CNB1, active compounds read low 1 | S. cerevisiae deletion strains, locus YKR001C, strain vps1, active compounds read low 0.995 | S. cerevisiae deletion strains, locus YKR026C, strain gcn3, active compounds read low 0.982 | S. cerevisiae deletion strains, locus YKR091W, strain srl3, active compounds read low 0.97 | S. cerevisiae deletion strains, locus YLL001W, strain dnm1, active compounds read low 0.954 | S. cerevisiae deletion strains, locus YLL026W, active compounds read low 0.98 | S. cerevisiae deletion strains, locus YLL041C, strain sdh2, active compounds read low 0.987 | S. cerevisiae deletion strains, locus YLR027C, strain aat2, active compounds read low 0.992 | S. cerevisiae deletion strains, locus YLR039C, strain RIC1, active compounds read low 0.998 | S. cerevisiae deletion strains, locus YLR058C, strain SHM2, active compounds read low 1.01 | S. cerevisiae deletion strains, locus YLR102C, strain apc9, active compounds read low 0.99 | S. cerevisiae deletion strains, locus YLR113W, strain HOG1, active compounds read low 0.983 | S. cerevisiae deletion strains, locus YLR221C, strain rsa3, active compounds read low 0.968 | S. cerevisiae deletion strains, locus YLR258W, strain gsy2, active compounds read low 0.992 | S. cerevisiae deletion strains, locus YLR262C, strain YPT6 (second series), active compounds read low 0.958 | S. cerevisiae deletion strains, locus YLR262C, strain YPT6, active compounds read low 0.97 | S. cerevisiae deletion strains, locus YLR268W, strain sec22, active compounds read low 0.988 | S. cerevisiae deletion strains, locus YLR320W, strain mms22, active compounds read low 0.962 | S. cerevisiae deletion strains, locus YLR330W, strain CHS5, active compounds read low 1.01 | S. cerevisiae deletion strains, locus YLR342W, strain FKS1 (second series), active compounds read low 1.05 | S. cerevisiae deletion strains, locus YLR342W, strain FKS1, active compounds read low 0.981 | S. cerevisiae deletion strains, locus YLR357W, strain rsc2, active compounds read low 0.971 | S. cerevisiae deletion strains, locus YLR370C, strain arc18, active compounds read low 0.978 | S. cerevisiae deletion strains, locus YLR371W, strain rom2, active compounds read low 0.998 | S. cerevisiae deletion strains, locus YLR384C, strain iki3, active compounds read low 0.969 | S. cerevisiae deletion strains, locus YLR418C, strain cdc73, active compounds read low 0.923 | S. cerevisiae deletion strains, locus YML016C, strain PPZ1, active compounds read low 1 | S. cerevisiae deletion strains, locus YML032C, strain rad52, active compounds read low 1 | S. cerevisiae deletion strains, locus YML120C, strain ndi1, active compounds read low 0.956 | S. cerevisiae deletion strains, locus YML124C, strain tub3, active compounds read low 0.997 | S. cerevisiae deletion strains, locus YMR058W, strain fet3, active compounds read low 0.969 | S. cerevisiae deletion strains, locus YMR078C, strain ctf18, active compounds read low 1 | S. cerevisiae deletion strains, locus YMR125W, strain sto1, active compounds read low 0.962 | S. cerevisiae deletion strains, locus YMR129W, active compounds read low 0.989 | S. cerevisiae deletion strains, locus YMR205C, strain PFK2, active compounds read low 0.964 | S. cerevisiae deletion strains, locus YMR223W, strain ubp8, active compounds read low 1.02 | S. cerevisiae deletion strains, locus YMR231W, strain pep5, active compounds read low 0.985 | S. cerevisiae deletion strains, locus YMR263W, strain SAP30, active compounds read low 0.998 | S. cerevisiae deletion strains, locus YMR307W, strain GAS1, active compounds read low 1.07 | S. cerevisiae deletion strains, locus YNL067W, strain RPL9B, active compounds read low 0.999 | S. cerevisiae deletion strains, locus YNL071W, strain lat1, active compounds read low 0.991 | S. cerevisiae deletion strains, locus YNL128W, strain TEP1, active compounds read low 1.02 | S. cerevisiae deletion strains, locus YNL153C, strain GIM3, active compounds read low 0.989 | S. cerevisiae deletion strains, locus YNL183C, strain NPR1, active compounds read low 0.938 | S. cerevisiae deletion strains, locus YNL209W, strain ssb2, active compounds read low 0.984 | S. cerevisiae deletion strains, locus YNL233W, strain BNI4, active compounds read low 1.01 | S. cerevisiae deletion strains, locus YNL248C, strain rpa49, active compounds read low 0.998 | S. cerevisiae deletion strains, locus YNL250W, strain rad50, active compounds read low 1.01 | S. cerevisiae deletion strains, locus YNL271C, strain bni1, active compounds read low 1 | S. cerevisiae deletion strains, locus YNL298W, strain CLA4, active compounds read low 0.997 | S. cerevisiae deletion strains, locus YNL307C, strain MCK1, active compounds read low 1 | S. cerevisiae deletion strains, locus YNL322C, strain KRE1 (second series), active compounds read low 0.97 | S. cerevisiae deletion strains, locus YNL322C, strain KRE1, active compounds read low 1.01 | S. cerevisiae deletion strains, locus YNR049C, strain mso1, active compounds read low 0.971 | S. cerevisiae deletion strains, locus YNR052C, strain pop2, active compounds read low 1 | S. cerevisiae deletion strains, locus YOL006C, strain TOP1, active compounds read low 1.04 | S. cerevisiae deletion strains, locus YOL012C, strain htz1 0.732 | S. cerevisiae deletion strains, locus YOL147C, strain pex11, active compounds read low 1 | S. cerevisiae deletion strains, locus YOR001W, strain rrp6, active compounds read low 1.01 | S. cerevisiae deletion strains, locus YOR061W, strain CKA2, active compounds read low 1 | S. cerevisiae deletion strains, locus YOR069W, strain VPS5, active compounds read low 1 | S. cerevisiae deletion strains, locus YOR070C, strain gyp1, active compounds read low 0.973 | S. cerevisiae deletion strains, locus YOR080W, strain dia2, active compounds read low 0.964 | S. cerevisiae deletion strains, locus YOR083W, strain WHI5, active compounds read low 0.965 | S. cerevisiae deletion strains, locus YOR106W, strain vam3, active compounds read low 0.968 | S. cerevisiae deletion strains, locus YOR136W, strain idh2, active compounds read low 0.998 | S. cerevisiae deletion strains, locus YOR144C, strain elg1, active compounds read low 0.988 | S. cerevisiae deletion strains, locus YOR184W, strain ser1, active compounds read low 1.04 | S. cerevisiae deletion strains, locus YOR231W, strain MKK1, active compounds read low 1.04 | S. cerevisiae deletion strains, locus YOR265W, strain rbl2, active compounds read low 0.977 | S. cerevisiae deletion strains, locus YOR270C, strain vph1, active compounds read low 0.951 | S. cerevisiae deletion strains, locus YOR290C, strain snf2, active compounds read low 0.916 | S. cerevisiae deletion strains, locus YOR316C, strain cot1, active compounds read low 0.992 | S. cerevisiae deletion strains, locus YPL051W, strain arl3, active compounds read low 0.982 | S. cerevisiae deletion strains, locus YPL055C, strain LGE1, active compounds read low 0.99 | S. cerevisiae deletion strains, locus YPL078C, strain atp4, active compounds read low 0.983 | S. cerevisiae deletion strains, locus YPL106C, strain sse1, active compounds read low 0.946 | S. cerevisiae deletion strains, locus YPL240C, strain hsp82, active compounds read low 0.974 | S. cerevisiae deletion strains, locus YPL241C, strain CIN2, active compounds read low 0.995 | S. cerevisiae deletion strains, locus YPL256C, strain CLN2, active compounds read low 1.02 | S. cerevisiae deletion strains, locus YPR119W, strain clb2, active compounds read low 0.991 | S. cerevisiae deletion strains, locus YPR141C, strain kar3, active compounds read low 0.987 | S. cerevisiae deletion strains, locus YPR163C, strain tif3, active compounds read low 0.983 | S. cerevisiae deletion strains, locus YPR167C, strain met16, active compounds read low 0.981 | S. cerevisiae deletion strains, strain wtn01, active compounds read low 0.999 | S. cerevisiae strains, strain wild type, active compounds read low 1.01

Reference: PubChem BioAssay AID1159580 (chemical genetic matrix, 2015)
